MITF inh: inhibitors of human MITF; O75030; AlphaScreen MITF homodimerization, bead proximity signal; inhibition, % at 2.6 µM; hit rate 0.91% among 650,000; AID 1259374; in the data active means inhibition above about 50%;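 further: 0% = vehicle wells with protein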
Target sequence (O75030 whole entry, looked up): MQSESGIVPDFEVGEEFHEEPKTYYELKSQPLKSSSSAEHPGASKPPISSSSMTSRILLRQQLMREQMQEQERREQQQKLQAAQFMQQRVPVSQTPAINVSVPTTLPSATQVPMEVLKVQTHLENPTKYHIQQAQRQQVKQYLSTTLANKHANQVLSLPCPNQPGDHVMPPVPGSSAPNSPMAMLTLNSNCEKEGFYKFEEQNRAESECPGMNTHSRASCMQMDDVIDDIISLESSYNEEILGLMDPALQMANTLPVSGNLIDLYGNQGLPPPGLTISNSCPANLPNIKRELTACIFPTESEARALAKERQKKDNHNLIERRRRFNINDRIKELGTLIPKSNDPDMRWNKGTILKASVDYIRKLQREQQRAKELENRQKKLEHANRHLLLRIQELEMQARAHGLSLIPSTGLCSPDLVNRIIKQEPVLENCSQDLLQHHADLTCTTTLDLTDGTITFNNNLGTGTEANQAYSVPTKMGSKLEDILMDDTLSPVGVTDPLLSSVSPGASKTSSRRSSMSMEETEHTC
TEAD-YAP block: TEAD-YAP interaction inhibition | HEK-TIYL cells, TEAD-Gal4/YAP UAS-luciferase luminescence | inhibition, % at 9.12 µM | hit rate 1.4% among 640,000 | AID 1259422; in the data active means inhibition above about 32%;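 further: 0% = median of test compound wells and 100% = reference inhibitor wells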
GPR151 activ: human GPR151 activation; PathHunter beta-arrestin GPR151 cells, luminescence; Q8TDV0; activation, % at 11.2 µM; AID 1508602; hit rate 1% among 650,000; in the data active means activation above about 4.9%;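 further: 0% = median of compound wells and 100% = cells with positive control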
FBW7 act: activators of human E3 ligase FBW7 | normalized activity (activation), % at 26.1 µM | AID 1259310 | Q969H0 | AlphaScreen FBW7–phospho-cyclin E peptide binding, activator screen | hit rate 0.13% among 650,000; in the data active means normalized activity above about 1.9%;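 further: purified mutant Fbw7 with reduced substrate affinity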
The depositor's hits bear a star. A selection: hits, their analogues and other compounds. The true share with any hit is near 3.4%.

`CCOc1ccc(NC(=O)c2cc(S(=O)(=O)NCc3ccccc3Cl)ccc2F)cc1` gave MITF inh -19, TEAD-YAP block 45*, GPR151 activ -1 and FBW7 act 0.
`CCC(=O)Nc1nc(C)c(-c2csc(Nc3ccc(OC)cc3)n2)s1` gave MITF inh 11, TEAD-YAP block 33*, GPR151 activ -1 and FBW7 act 0.
For CCC(C)NC(=O)c1ccccc1NC(=O)CN(c1cccc([N+](=O)[O-])c1)S(C)(=O)=O (centres undefined) the results were MITF inh -2, TEAD-YAP block 11, GPR151 activ 3 and FBW7 act 0.
Screening Cc1ccc(N(CC(=O)NCc2ccccc2C)S(C)(=O)=O)cc1C returned MITF inh 8, TEAD-YAP block 1, GPR151 activ 2 and FBW7 act 0.
`C/C(=N\Nc1ncccc1[N+](=O)[O-])c1ccccc1O` gave MITF inh 16, TEAD-YAP block -9, GPR151 activ 0 and FBW7 act 0.
CCn1c(=NC(=O)c2ccn(C)n2)sc2c(C)ccc(OC)c21 was read as MITF inh -9, TEAD-YAP block -9, GPR151 activ 2 and FBW7 act 0.
`CCOC(=O)c1c(NC(=O)CSc2nnc(CNC(=O)c3ccco3)n2-c2cccc(C(F)(F)F)c2)sc2c1CCCCC2` gave MITF inh -11, TEAD-YAP block -9, GPR151 activ -1 and FBW7 act 0.
For CCCCCC(=O)Oc1ccc(-c2cnc3ccccc3n2)cc1 the results were MITF inh 15, TEAD-YAP block 7, GPR151 activ -1 and FBW7 act 1.
Cc1cc(C=C2C(=O)NC(=O)NC2=O)c(C)n1-c1ccc(C(=O)O)c(Cl)c1 was read as MITF inh 54*, TEAD-YAP block 6, GPR151 activ 0 and FBW7 act 0.
Cc1ccc(S(=O)(=O)N2CCN(Cc3cccc4ccccc34)CC2)cc1 was read as MITF inh 44, TEAD-YAP block -4, GPR151 activ -2 and FBW7 act 0.
Cc1ccc(Cn2c(SCC(=O)N3CCCC3)nc3ccsc3c2=O)cc1 was read as MITF inh -9, TEAD-YAP block 12, GPR151 activ 1 and FBW7 act 0.
Screening Cc1ccc(NC(=O)c2cc(-c3ccco3)on2)cc1C returned MITF inh -2, TEAD-YAP block -68, GPR151 activ -1 and FBW7 act 0.
For CCCCNC(=O)CSCc1nc(-c2ccc(C)cc2)oc1C the results were MITF inh 18, TEAD-YAP block 4, GPR151 activ 2 and FBW7 act 1.
COc1ccc(CCNc2nc(C)nc3sc(C)c(C)c23)cc1OC was read as MITF inh 2, TEAD-YAP block 37*, GPR151 activ 0 and FBW7 act 0.
`Cc1nc2c(c(=O)[nH]1)CN(Cc1ccc(-c3ccccc3)cc1)CC2` gave MITF inh -2, TEAD-YAP block 12, GPR151 activ 0 and FBW7 act 0.
COc1ccc2oc(=O)c(-c3cn4c(n3)sc3cc(Cl)ccc34)cc2c1 was read as MITF inh 5, TEAD-YAP block 11, GPR151 activ -1 and FBW7 act 0.
For CC/C(O)=C1\C(=O)CCCC1=NCCc1c(C)[nH]c2ccccc12 the results were MITF inh 7, TEAD-YAP block 4, GPR151 activ 2 and FBW7 act 0.
`COc1cc(C(=O)Nc2sc3c(c2C#N)CCC3)cc(OC)c1OC` gave MITF inh 4, TEAD-YAP block 41*, GPR151 activ 0 and FBW7 act 0.
For N/C(=N\OC(=O)c1ccc(F)cc1)c1ccc(Cl)cc1 the results were MITF inh 1, TEAD-YAP block -16, GPR151 activ 0 and FBW7 act 0.
Nc1c2c3c(c(O)ccc3[nH]c1=O)C(=O)c1ccccc1-2 was read as MITF inh -4, TEAD-YAP block 37*, GPR151 activ -1 and FBW7 act 0.
For CCOC(=O)Cn1c(C)c(/C=N/N2C(=O)C3C4C=CC(C4)C3C2=O)c2ccccc21 (centres undefined) the results were MITF inh -5, TEAD-YAP block -2, GPR151 activ -1 and FBW7 act 0.
COCCNC(=S)N(C)c1ccc(O)cc1 was read as MITF inh -7, TEAD-YAP block -2, GPR151 activ 2 and FBW7 act 0.
For COc1cccc(Cn2ccn(Cc3ccccc3)c(=O)c2=O)c1 the results were MITF inh 13, TEAD-YAP block -4, GPR151 activ 1 and FBW7 act 1.
`Nc1nc(NCCOc2ccccc2)cc(-c2csc3ccccc23)n1` gave MITF inh 0, TEAD-YAP block 42*, GPR151 activ 1 and FBW7 act 0.
Screening COc1ccc(C(=O)N/N=C/c2cc(Br)c(O)c(OC)c2)cc1OC returned MITF inh 2, TEAD-YAP block -3, GPR151 activ 0 and FBW7 act 0.
Screening Nc1ccc(O)c(-c2nc3cc(Cl)ccc3o2)c1 returned MITF inh 4, TEAD-YAP block -43, GPR151 activ -2 and FBW7 act 0.
For O=C1N=C(N2CCCC2)S/C1=C\C=C\c1ccccc1 the results were MITF inh -1, TEAD-YAP block 78*, GPR151 activ 0 and FBW7 act 0.
For Fc1ccc2c(c1)nc(NCc1ccncc1)c1nccn12 the results were MITF inh 1, TEAD-YAP block 49*, GPR151 activ -1 and FBW7 act 0.
O=C1CCCN1CCCNc1nc(NC2CC2)c2ncn(-c3ccccc3)c2n1 was read as MITF inh 5, TEAD-YAP block 42*, GPR151 activ -2 and FBW7 act 0.
COC(=O)c1ccc(NC(=O)c2ccc(C)cc2Cl)cc1 was read as MITF inh 8, TEAD-YAP block -26, GPR151 activ -1 and FBW7 act 0.
`COc1ccc(-c2nc3cc(C)ccc3o2)cc1` gave MITF inh 0, TEAD-YAP block 69*, GPR151 activ -7 and FBW7 act 0.
Screening c1cncc(Nc2nc(NCc3nc4ccccc4[nH]3)c3[nH]cnc3n2)c1 returned MITF inh -8, TEAD-YAP block 0, GPR151 activ -2 and FBW7 act 3.0*.
O=C(Nc1cc(=O)[nH]c(=O)[nH]1)c1cccc(Cl)c1 was read as MITF inh -5, TEAD-YAP block 40*, GPR151 activ -2 and FBW7 act 0.
CC(C)(C)c1ccc(OCC(=O)Nc2ccncc2)c(Br)c1 was read as MITF inh -7, TEAD-YAP block 34*, GPR151 activ 1 and FBW7 act 0.
CC1CCCCN1C(=O)CSc1nnc(-c2ccc3c(c2)OCO3)o1 (centres undefined) was read as MITF inh 3, TEAD-YAP block -3, GPR151 activ 3 and FBW7 act 0.

Assay outcomes deposited in PubChem by The Scripps Research Institute Molecular Screening Center.
